PubChem BioAssay (Tox21)
Results filed as inconclusive are left out. Where a call stands in place of a potency, no number is given. The source holds several records for some structures; these can differ, active in one and inactive in another. Activity calls are given as the source filed them. Unless noted, calls come from the whole dose curve; as a rule, active = well fitted curve in the direction sought with a large enough effect in the repeat runs; inconclusive = weak or mixed curves; inactive = no such curve, though single readings can be large; an effect the other way counts as inactive or inconclusive.

How the values were obtained:
[1] = qHTS assay to identify small molecule antagonists of the thyroid receptor (TR) signaling pathway - cell viability counter screen (AID 743064); note: nearly all actives have a fitted effect of over 50% in size
Outline: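 Compounds were tested on GH3.TRE-Luc cells in the presence of T3 at 1 nM final. Following 23.5 h at 37 °C, cell viability was quantified by CellTiter-Fluor.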

[2] = qHTS assay to identify small molecule antagonists of the thyroid receptor (TR) signaling pathway (AID 743065); note: series mostly up to about 70 µM; nearly all actives have a fitted effect of over 55% in size
Outline: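 GH3.TRE-Luc rat pituitary cells (two TREs driving luciferase) were dosed with compound, then stimulated with 1 nM T3 (final) for 23.5 h at 37 C. ONE-Glo luminescence was the read-out, with CellTiter-Fluor fluorescence as the cytotoxicity counter-screen.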

[3] = system: thyroid hormone receptor (rat, GH3 cells); assay: qHTS assay to identify small molecule agonists of the thyroid receptor (TR) signaling pathway (AID 743066; calls by dose curve)
[4] = qHTS assay to identify small molecule antagonists of the estrogen receptor alpha (ER-alpha) signaling pathway - cell viability counter screen (AID 743074; calls by dose curve;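 note: HEK293 cells carrying ER-alpha-UAS-bla reporter stimulated with 17beta-estradiol; nearly all actives have a fitted effect of over 45% in size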)
[5] = target: Estrogen receptor (Homo sapiens) (UniProt P03372); assay: qHTS assay to identify small molecule agonists of the estrogen receptor alpha (ER-alpha) signaling pathway (AID 743075; calls by dose curve;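 note: HEK293 GripTite cells with ER-alpha and UAS-driven beta-lactamase reporter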)
[6] = target: Estrogen receptor (Homo sapiens) (UniProt P03372); assay: qHTS assay to identify small molecule agonists of the estrogen receptor alpha (ER-alpha) signaling pathway using the BG1 cell line (AID 743079); note: nearly all actives have a fitted effect of over 20% in size; note: potency is the fitted concentration of half-maximal effect
[7] = qHTS assay to identify small molecule antagonists of the estrogen receptor alpha (ER-alpha) signaling pathway using the BG1 cell line (AID 743080; calls by dose curve;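 note: BG1 cells stimulated with 17beta-estradiol alongside compound; series mostly up to about 70 µM; nearly all actives have a fitted effect of over 25% in size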)
Outline: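 Readout is ONE-Glo luminescence, taken 30 min at room temperature after reagent addition, preceded by a CellTiter-Fluor viability read; BG1-Luc-4E2 cells had received compound and 17beta-estradiol for 21.5 h at 37 C.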

[8] = qHTS assay to identify small molecule antagonists of the estrogen receptor alpha (ER-alpha) signaling pathway using the BG1 cell line - cell viability counter screen (AID 743081);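 note: compound given together with 17beta-estradiol as the ER stimulus; series mostly up to about 70 µM; nearly all actives have a fitted effect of over 45% in size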
Aromatase (Homo sapiens) = Aromatase (Homo sapiens) (UniProt P11511); assay: qHTS assay to identify aromatase inhibitors (AID 743083); note: series mostly up to about 70 µM; nearly all actives have a fitted effect of over 55% in size
[9] = qHTS assay to identify aromatase inhibitors - cell viability counter screen (AID 743084);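 note: cells stimulated with testosterone during compound exposure; nearly all actives have a fitted effect of over 55% in size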
[10] = qHTS assay to identify small molecule that activate the aryl hydrocarbon receptor (AhR) signaling pathway - cell viability counter screen (AID 743086);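 note: HepG2 liver cells carrying the AhR DRE luciferase reporter; series mostly up to about 70 µM; nearly all actives have a fitted effect of over 45% in size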
Outline: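 HepG2-AhR-luc (HG2L7.5c1) cells, 4000/well, treated 24 h at 37 C with compound; viability measured as CellTiter-Fluor fluorescence after 30 min in the same wells as the luciferase read.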

[11] = target: Peroxisome proliferator-activated receptor gamma (Homo sapiens) (UniProt P37231); assay: qHTS assay to identify small molecule antagonists of the peroxisome proliferator-activated receptor gamma (PPARg) signaling pathway (AID 743191; calls by dose curve; note: series mostly up to about 63 µM; nearly all actives have a fitted effect of over 30% in size)
Outline: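 GeneBLAzer PPARg UAS-bla HEK293H cells, 5 h post-plating, exposed to compounds 17 h at 37C. LiveBLAzer B/G FRET substrate added for 1 h at room temperature; beta-lactamase reporter read by fluorescence intensity.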

[12] = qHTS assay to identify small molecule antagonists of the peroxisome proliferator-activated receptor gamma (PPARg) signaling pathway - cell viability counter screen (AID 743194); note: nearly all actives have a fitted effect of over 55% in size
Outline: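 Cytotoxicity counter screen in PPARg-bla HEK293H cells, same wells as reporter assay. Compounds plus 50 nM rosiglitazone (final) for 17 h at 37 C, then viability read by CellTiter-Glo luminescence.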

[13] = qHTS assay for small molecule agonists of the antioxidant response element (ARE) signaling pathway (AID 743202; active = well fitted activation curve with a large enough effect in the signal ratio in the repeat runs, not every such curve was filed as active; the % refers to the signal ratio)
Outline: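 HepG2 ARE-bla reporter line, 2,000 cells/well; 5 h preincubation 37 C/5% CO2; compound (DMSO) 16 h 37 C; B/G FRET substrate 2 h RT; fluorescence intensity.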

[14] = qHTS assay for small molecule agonists of the antioxidant response element (ARE) signaling pathway - cell viability counter screen (AID 743203; calls by dose curve; note: nearly all actives have a fitted effect of over 55% in size)
Outline: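 Measured in the same wells as the beta-lactamase ARE reporter, this read-out is CellTiter-Glo luminescence from HepG2 ARE-bla cells given compounds for 16 hrs.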

[15] = qHTS assay for small molecule activators of the heat shock response signaling pathway - cell viability counter screen (AID 743209); note: nearly all actives have a fitted effect of over 50% in size
Outline: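 Same-well multiplex: after 2.5 h room-temperature incubation with LiveBLAzer B/G substrate and fluorescence reading, CellTiter-Glo reagent was added to HSE-bla HeLa cells that had received compound for 5 h at 37 C; luminescence read after 30 min.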

[16] = qHTS assay for small molecule activators of the heat shock response signaling pathway (AID 743210; active = well fitted activation curve with a large enough effect in the signal ratio in the repeat runs, with a control signal flat, not every such curve was filed as active; the % refers to the signal ratio;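 note: HeLa cells with beta-lactamase reporter driven by heat shock elements; series mostly up to about 63 µM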)
Outline: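 Beta-lactamase reporter read-out: FRET substrate fluorescence after 2.5 h at RT, following 5 h compound treatment at 37 C of HeLa cells carrying HSE-driven bla reporter; quantitative HTS format.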

[17] = target: Peroxisome proliferator-activated receptor gamma (Homo sapiens) (UniProt P37231); assay: qHTS assay to identify small molecule agonists of the peroxisome proliferator-activated receptor gamma (PPARg) signaling pathway (AID 743094; active = well fitted activation curve with a large enough effect in the signal ratio in the repeat runs, not every such curve was filed as active; the % refers to the signal ratio)
Outline: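 Cell-based bla reporter, HEK293H background, PPARg-driven UAS. Pre-incubation 5 h, 37C, 5% CO2. Compound 17 h, 37C. Substrate 1 h RT; fluorescence.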

[18] = target: Aryl hydrocarbon receptor (Homo sapiens) (UniProt P35869); assay: qHTS assay to identify small molecule that activate the aryl hydrocarbon receptor (AhR) signaling pathway (AID 743085);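 note: HG2L7.5c1 human HepG2 liver cells with stably integrated DRE-driven firefly reporter; series mostly up to about 70 µM; nearly all actives have a fitted effect of over 15% in size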
Outline: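 24 h compound exposure, 37C, HepG2-derived HG2L7.5c1 cells with DRE-responsive luciferase. Readouts: fluorescence viability, then luminescence at room temperature after 30 min.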

Sequence of Estrogen receptor (Homo sapiens) (P03372 whole entry, looked up): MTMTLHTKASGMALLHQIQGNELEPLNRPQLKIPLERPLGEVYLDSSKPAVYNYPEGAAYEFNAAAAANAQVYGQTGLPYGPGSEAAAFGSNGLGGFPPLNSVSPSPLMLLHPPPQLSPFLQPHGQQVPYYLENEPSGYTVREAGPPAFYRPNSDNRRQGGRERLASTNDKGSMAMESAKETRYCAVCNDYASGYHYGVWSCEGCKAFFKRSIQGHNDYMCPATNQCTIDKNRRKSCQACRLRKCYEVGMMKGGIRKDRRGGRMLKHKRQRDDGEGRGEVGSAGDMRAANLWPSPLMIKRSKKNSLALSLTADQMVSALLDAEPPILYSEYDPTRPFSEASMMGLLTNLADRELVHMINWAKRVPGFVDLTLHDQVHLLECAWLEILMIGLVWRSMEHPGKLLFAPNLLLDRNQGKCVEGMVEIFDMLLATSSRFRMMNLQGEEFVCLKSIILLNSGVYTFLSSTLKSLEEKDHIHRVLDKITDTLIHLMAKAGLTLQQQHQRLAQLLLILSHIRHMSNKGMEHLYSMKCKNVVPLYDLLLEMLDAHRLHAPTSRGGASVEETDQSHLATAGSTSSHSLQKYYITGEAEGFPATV
Sequence of Peroxisome proliferator-activated receptor gamma (Homo sapiens) (P37231 whole entry, looked up): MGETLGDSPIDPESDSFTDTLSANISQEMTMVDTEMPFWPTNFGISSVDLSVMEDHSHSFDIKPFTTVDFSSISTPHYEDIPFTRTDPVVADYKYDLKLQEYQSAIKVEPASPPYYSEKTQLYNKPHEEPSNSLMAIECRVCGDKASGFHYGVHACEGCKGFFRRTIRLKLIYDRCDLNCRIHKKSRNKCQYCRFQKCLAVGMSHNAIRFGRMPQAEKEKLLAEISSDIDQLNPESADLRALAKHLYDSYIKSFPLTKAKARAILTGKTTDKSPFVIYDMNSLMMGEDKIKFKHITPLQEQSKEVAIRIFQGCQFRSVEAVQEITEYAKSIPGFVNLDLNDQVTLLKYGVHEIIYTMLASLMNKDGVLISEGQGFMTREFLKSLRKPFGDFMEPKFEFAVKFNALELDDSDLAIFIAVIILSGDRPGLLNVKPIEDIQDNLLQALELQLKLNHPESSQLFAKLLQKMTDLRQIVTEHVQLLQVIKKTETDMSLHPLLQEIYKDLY
Sequence of Aryl hydrocarbon receptor (Homo sapiens) (P35869 whole entry, looked up): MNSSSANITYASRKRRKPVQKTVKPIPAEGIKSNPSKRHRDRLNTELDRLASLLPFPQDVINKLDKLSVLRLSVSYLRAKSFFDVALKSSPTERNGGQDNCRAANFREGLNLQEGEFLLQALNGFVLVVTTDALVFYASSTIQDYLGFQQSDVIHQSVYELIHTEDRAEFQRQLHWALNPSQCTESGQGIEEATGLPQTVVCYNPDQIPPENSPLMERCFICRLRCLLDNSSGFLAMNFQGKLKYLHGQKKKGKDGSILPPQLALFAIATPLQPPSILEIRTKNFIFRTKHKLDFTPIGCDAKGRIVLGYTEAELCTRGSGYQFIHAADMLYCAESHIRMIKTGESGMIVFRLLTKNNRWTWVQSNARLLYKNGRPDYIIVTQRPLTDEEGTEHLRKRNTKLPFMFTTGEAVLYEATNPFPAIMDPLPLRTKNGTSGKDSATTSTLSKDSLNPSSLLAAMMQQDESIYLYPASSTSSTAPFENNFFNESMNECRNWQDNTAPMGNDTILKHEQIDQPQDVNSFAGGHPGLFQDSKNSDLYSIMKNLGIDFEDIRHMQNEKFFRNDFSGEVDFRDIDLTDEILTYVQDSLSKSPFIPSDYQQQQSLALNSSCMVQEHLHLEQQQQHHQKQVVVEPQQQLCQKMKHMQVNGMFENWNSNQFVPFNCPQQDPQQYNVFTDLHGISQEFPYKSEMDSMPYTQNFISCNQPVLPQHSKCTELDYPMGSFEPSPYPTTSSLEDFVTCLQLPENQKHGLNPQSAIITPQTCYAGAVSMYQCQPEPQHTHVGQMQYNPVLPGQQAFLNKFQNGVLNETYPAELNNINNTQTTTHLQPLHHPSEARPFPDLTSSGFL
Sequence of Aromatase (Homo sapiens) (P11511 whole entry, looked up): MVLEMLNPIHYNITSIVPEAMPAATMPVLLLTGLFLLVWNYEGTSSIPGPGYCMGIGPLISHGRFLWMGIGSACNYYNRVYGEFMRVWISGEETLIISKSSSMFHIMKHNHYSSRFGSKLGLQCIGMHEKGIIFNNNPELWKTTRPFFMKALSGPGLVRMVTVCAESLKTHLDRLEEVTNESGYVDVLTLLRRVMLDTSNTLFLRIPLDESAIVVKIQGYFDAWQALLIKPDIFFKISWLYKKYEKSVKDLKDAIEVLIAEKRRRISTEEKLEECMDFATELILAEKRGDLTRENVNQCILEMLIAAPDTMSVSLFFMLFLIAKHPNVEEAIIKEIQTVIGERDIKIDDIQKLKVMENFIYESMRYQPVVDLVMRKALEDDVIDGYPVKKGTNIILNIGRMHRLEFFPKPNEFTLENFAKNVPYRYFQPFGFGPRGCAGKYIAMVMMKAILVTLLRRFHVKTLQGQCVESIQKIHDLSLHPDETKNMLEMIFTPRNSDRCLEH

SMILES	Potency [1]	Potency [2]	outcome [3]	outcome [4]	Potency [5]	Potency [6]	outcome [7]	Potency [8]	outcome (Aromatase (Homo sapiens))	Potency [9]	Potency [10]	outcome [11]	outcome [12]	Potency [13]	outcome [14]	Potency [15]	outcome [16]	Potency [17]	Potency [18]
CC(C)(C)NC[C@H](O)COc1cccc2c1CCCC2=O	inactive	inactive	inactive	inactive	inactive	inactive	inactive	inactive	inactive	inactive	inactive	inactive	inactive	inactive	inactive	inactive	inactive	–	–
NCCOCCN	inactive	inactive	inactive	inactive	inactive	inactive	inactive	inactive	inactive	inactive	inactive	inactive	inactive	inactive	inactive	–	inactive	inactive	–
C=CCSSCCC	inactive	inactive	inactive	inactive	inactive	inactive	inactive	inactive	inactive	inactive	inactive	inactive	inactive	–	inactive	inactive	inactive	inactive	–
CC/C=C\CCOC(=O)c1ccccc1O	inactive	inactive	inactive	inactive	inactive	inactive	inactive	inactive	inactive	inactive	inactive	inactive	inactive	inactive	–	inactive	inactive	inactive	inactive
Cc1ncc([N+](=O)[O-])n1CC(C)O (stereo unspecified)	inactive	inactive	inactive	inactive	inactive	inactive	inactive	inactive	inactive	inactive	inactive	inactive	inactive	inactive	inactive	inactive	inactive	inactive	–
CCCCOCC(C)O (stereo unspecified)	inactive	inactive	inactive	inactive	inactive	inactive	inactive	inactive	inactive	inactive	inactive	inactive	inactive	–	inactive	inactive	inactive	–	inactive
CCc1occc(=O)c1O	inactive	inactive	inactive	inactive	inactive	inactive	inactive	inactive	inactive	inactive	inactive	–	inactive	–	inactive	inactive	inactive	inactive	inactive
CCCCCCCCCCCCCCCCCC#N	inactive	inactive	inactive	inactive	inactive	inactive	inactive	–	inactive	inactive	inactive	inactive	inactive	inactive	inactive	inactive	inactive	inactive	–
Cc1ccc(C(=O)O)cc1[N+](=O)[O-]	inactive	inactive	inactive	inactive	inactive	inactive	inactive	inactive	inactive	inactive	inactive	–	inactive	inactive	inactive	–	inactive	inactive	inactive
O=C(O)CCCCCC(=O)O	inactive	inactive	inactive	inactive	inactive	inactive	inactive	inactive	inactive	inactive	inactive	inactive	–	–	inactive	inactive	inactive	inactive	inactive
Nc1nnnn1-c1ccccc1	inactive	inactive	inactive	inactive	inactive	inactive	inactive	inactive	inactive	inactive	inactive	inactive	inactive	inactive	inactive	inactive	inactive	–	inactive
CC(C)CO	inactive	inactive	inactive	inactive	inactive	inactive	inactive	inactive	inactive	–	inactive	–	inactive	inactive	inactive	inactive	inactive	–	inactive
CC1(C)[C@H]2CC[C@](C)(C2)[C@H]1O	inactive	inactive	inactive	inactive	inactive	inactive	inactive	inactive	inactive	inactive	inactive	inactive	inactive	inactive	inactive	inactive	inactive	inactive	–
CCCCOC(=O)[C@H](C)O	inactive	inactive	inactive	inactive	inactive	inactive	inactive	inactive	inactive	inactive	inactive	inactive	inactive	–	inactive	inactive	inactive	inactive	inactive
CCC(C)OC(C)CC (stereo unspecified)	inactive	inactive	inactive	inactive	inactive	inactive	inactive	inactive	inactive	inactive	inactive	inactive	inactive	–	inactive	inactive	inactive	inactive	inactive
Cc1cc(C)c(C(=O)O)c(C)c1	inactive	inactive	inactive	inactive	inactive	inactive	inactive	inactive	inactive	inactive	inactive	inactive	inactive	inactive	inactive	inactive	inactive	inactive	inactive
CC1(C)Cc2cccc(N)c2O1	inactive	inactive	inactive	inactive	inactive	inactive	inactive	inactive	inactive	inactive	inactive	inactive	inactive	inactive	inactive	inactive	inactive	inactive	inactive

SMILES	Potency [1]	Potency [2]	outcome [3]	outcome [4]	Potency [5]	Potency [6]	outcome [7]	Potency [8]	outcome (Aromatase (Homo sapiens))	Potency [9]	Potency [10]	outcome [11]	outcome [12]	Potency [13]	outcome [14]	Potency [15]	outcome [16]	Potency [17]	Potency [18]
C[C@]12CCC(=O)C=C1CC[C@H]1[C@@H]3CC[C@](O)(C(=O)CO)[C@@]3(C)C[C@H](O)[C@@]12F	inactive	inactive	inactive	inactive	inactive	4.73 µM (active) and inactive	–	inactive	inactive	inactive	inactive	–	inactive	inactive	inactive	inactive	inactive	inactive	inactive
CC(=O)Nc1ccc(OC(=O)c2ccccc2OC(C)=O)cc1	inactive	inactive	inactive	inactive	inactive	inactive	inactive	inactive	inactive	inactive	inactive	inactive	inactive	–	inactive	inactive	inactive	–	inactive
N#Cc1ccccc1O	inactive	inactive	inactive	inactive	inactive	inactive	inactive	inactive	inactive	inactive	inactive	–	inactive	inactive	inactive	inactive	inactive	inactive	–
CC(C)Cn1cnc2c1c(=O)n(C)c(=O)n2C	inactive	inactive	inactive	inactive	inactive	inactive	inactive	inactive	inactive	inactive	inactive	inactive	inactive	inactive	inactive	inactive	inactive	inactive	inactive
c1ccc(-c2nn[nH]n2)cc1	inactive	inactive	inactive	inactive	inactive	inactive	inactive	inactive	inactive	inactive	inactive	inactive	inactive	–	inactive	inactive	inactive	inactive	inactive
CC/C(C)=N\O[Si](C)(O/N=C(\C)CC)O/N=C(\C)CC	inactive	inactive	inactive	inactive	inactive	inactive	inactive	inactive	inactive	inactive	inactive	inactive	inactive	inactive	inactive	–	inactive	inactive	–
CN1C[C@@H]2C[C@H]1CN2c1cc2c(cc1F)c(=O)c(C(=O)O)cn2C1CC1	inactive	inactive	inactive	inactive	inactive	inactive	inactive	inactive	inactive	inactive	inactive	inactive	inactive	inactive	inactive	–	inactive	inactive	inactive
CC(C)OC(=O)CCC(=O)OC(C)C	inactive	inactive	inactive	inactive	–	–	–	inactive	inactive	inactive	inactive	–	inactive	–	inactive	inactive	inactive	inactive	inactive
CN1CCOC(c2ccccc2)c2ccccc2C1 (stereo unspecified)	inactive	inactive	inactive	inactive	–	–	–	inactive	inactive	inactive	inactive	inactive	inactive	inactive	inactive	inactive	inactive	inactive	inactive
O=[N+]([O-])c1c(Cl)cc(Cl)cc1Cl	inactive	inactive	inactive	inactive	–	–	–	inactive	inactive	inactive	inactive	–	inactive	inactive	inactive	inactive	–	inactive	–
CC(O)COC(C)(C)C (stereo unspecified)	inactive	inactive	inactive	inactive	–	–	–	inactive	inactive	inactive	inactive	inactive	inactive	inactive	inactive	inactive	inactive	inactive	inactive
c1ccc2c(CC3=NCCN3)cccc2c1	inactive	inactive	inactive	inactive	–	–	inactive	inactive	inactive	inactive	inactive	inactive	inactive	–	inactive	inactive	inactive	inactive	–
OCC1(CO)COCOC1	inactive	inactive	inactive	inactive	–	–	–	inactive	inactive	inactive	inactive	inactive	inactive	inactive	inactive	inactive	–	inactive	inactive
CNCCS(=O)(=O)O	inactive	inactive	inactive	inactive	–	–	–	inactive	inactive	inactive	inactive	inactive	inactive	inactive	inactive	inactive	inactive	inactive	inactive
CC(C)CCOC(=O)c1ccccc1	inactive	inactive	inactive	inactive	–	–	–	inactive	inactive	inactive	inactive	–	inactive	inactive	inactive	inactive	inactive	inactive	inactive
CCCCCCCCCCCCCBr	inactive	inactive	inactive	inactive	–	–	–	inactive	inactive	inactive	inactive	inactive	inactive	inactive	inactive	–	inactive	inactive	inactive
